Several values for one entry are separate records, joined by “and”; a condition that tells them apart may be missing. Equal entries are not always repeated. Hit rate of the full screen: of about 34,000 compounds, about 290 (0.85%) showed an effect of 50% or more. This excerpt belongs to a sample that is enriched for strong results.
Test system: Plasmodium falciparum
Assay: Plasmodium falciparum sporozoite viability assay
Assay type: functional, organism-based
Parameters: scale not given: in the data most compounds retested in dose-response had high values

Row | SMILES | Percent Effect [%] | Percent Effect (10 mM as filed; unlikely as a test dose)
1 | COCCNC(=O)C1(CCCc2cccnc2)CCCN1C (stereo not given) | 16.89 | –
2 | Cc1cc(N2CCC(c3n[nH]c4nccnc34)CC2)ncn1 | 7.584 | –
3 | CN(C)C(=O)c1cccnc1SCc1ccccc1Cl | -19.98 | –
4 | Cc1cn2c(n1)CCC(NC(=O)c1cc[nH]n1)C2 (stereo not given) | 2.695 | –
5 | Cc1ccc(NS(=O)(=O)c2cc3c(c(C(=O)O)c2)OCCO3)cc1F | 6.057 | –
6 | Cc1c(F)cc(C(=O)O)cc1S(=O)(=O)Nc1ccc2c(c1)OCCO2 | – | 59.81% and 58.05% and 66.51%
7 | CN(C)c1ccc(C(=O)N2CCCN(Cc3cnn(C)c3)CC2)nn1 | -1.596 | –
8 | CCOC(=O)c1ccc(NC(=O)Cn2cc(I)cn2)cc1 | – | -22.37% and -20.15% and -13.35%
9 | COc1ccc(CC(=O)N2CCCC(n3cccn3)C2)cc1F (stereo not given) | 5.192 | –
10 | Cc1ccccc1OC1CCN(S(=O)(=O)c2c(C)n[nH]c2C)CC1 | 0.8951 | –
11 | Cc1c[nH]nc1C1CCN(C(=O)C2CCOCC2)C1 (stereo not given) | -9.491 | –
12 | COc1ccccc1C(=O)Nc1nc2c(s1)CN(S(=O)(=O)C1CC1)CC2 | – | 82.29% and 80.43%
13 | Cc1ccc(CCNC(=O)Nc2cc(C(F)(F)F)c[nH]c2=O)o1 | -6.166 | –
14 | CC(C)c1nnc(NC(=O)NC2CCN(Cc3ccccc3)C2)s1 (stereo not given) | 14.49 | –
15 | Cc1noc(C2CCN(C(=O)Nc3ccc(N(C)C)nc3)CC2)n1 | – | 63.01% and 33.92% and 30.08%
16 | Cc1nn(C)cc1CN1CCC(c2ncc(Cl)cc2S(C)(=O)=O)CC1 | 3.927 | –
17 | Cc1ccc(CN2CCCC(c3cncc(C)n3)C2)cn1 (stereo not given) | 7.699 | –
18 | CCOC[C@H]1CC[C@H]2[C@H](CCN2C(=O)c2cnccn2)O1 | 7.105 | –
19 | CN(Cc1nnc(-c2ccco2)o1)Cc1nc2c(s1)CCCC2 | – | -11.23% and -0.3712% and 0.4353%
20 | CN1CCN(C(=O)[C@H]2CC[C@@H]3[C@@H](CCN3Cc3nccs3)O2)CC1 | -3.61 | –

Row | SMILES | Percent Effect [%] | Percent Effect (10 mM as filed; unlikely as a test dose)
21 | CC(C)c1n[nH]c(C2CN(C(=O)c3cc(C4CC4)on3)CCO2)n1 (stereo not given) | -9.758 | –
22 | Cc1cc(C2CCN(C(=O)c3cnn(C)c3)CC2)ccn1 | 2.879 | –
23 | COCCC(=O)N1CCCN(Cc2nccn2C(C)C)CC1 | 9.219 | –
24 | CC(C)(C)c1cn2nc(N3CCCC3Cn3cncn3)sc2n1 (stereo not given) | – | -5.183% and 4.187% and 0.2303%
25 | CC/N=c1\nc(NCC)nc2n1C(O)(Nc1cccc(C)c1C)CS2 (stereo not given) | – | -13.62% and 2.28%
26 | CNS(=O)(=O)c1ccc(C(=O)N2CCCCC2c2ccc(C)cc2)o1 (stereo not given) | -0.2417 | –
27 | Cc1cc(C(=O)N[C@@H]2CCC[C@@H](N3CCOCC3)[C@@H]2O)no1 | 7.233 | –
28 | c1csc(-c2noc(CN3CCc4c(ncn4C4CC4)C3)n2)c1 | – | 59.38% and 60.81%
29 | CC(C)C(=O)N1CCN(Cc2csc(-c3ccccn3)n2)CC1 | – | 63.59% and 62.99% and 41.75%
30 | c1cc(-c2nc(CN3CCc4c(ncn4C4CC4)C3)cs2)cs1 | – | 57.35% and 45.82% and 61.3%
31 | CCCc1cc(NC(=O)c2cc(N3CCNC3=O)c(F)cc2F)n[nH]1 | -27.19 | –
32 | COc1ccc(C(CO)NC(=O)Nc2cccc(C#N)c2)cc1 (stereo not given) | – | 6.223% and 12.91% and -11.88%
33 | Cc1nc2c(c(NCCc3nccs3)n1)CCN(CC1CC1)CC2 | -1.253 | –
34 | CC(NC(=O)c1cc(C(C)C)[nH]n1)C(=O)Nc1ccccc1 (stereo not given) | – | 72.25% and 63.23% and 81.29%
35 | O=C(CN1CCCS1(=O)=O)Nc1ccc(OC2CCCC2)cc1 | -4.929 | –
36 | CCN(CC)c1ccc(NC(=O)NCC2CCOC2)cn1 (stereo not given) | – | -11.53% and -8.697%
37 | c1csc(-c2nc(CN3CCOC(Cn4cncn4)C3)co2)c1 (stereo not given) | 15.52 | –
38 | Cc1ccc(-c2nc(CN3CCc4cnc(C)nc4C3)no2)cc1 | 16.875 | –
39 | Cc1cnccc1CN1Cc2ccccc2O[C@]2(CC[C@H](CO)CC2)C1 | 13.72 | –
40 | Cc1ccsc1-c1cccc(-c2ccn(CC3CCNC3)n2)c1 (stereo not given) | – | 75.23% and 72.27% and 75.29%

Row | SMILES | Percent Effect [%] | Percent Effect (10 mM as filed; unlikely as a test dose)
41 | O=C(Nc1cc(C2CCOCC2)[nH]n1)c1cc[nH]n1 | -6.094 | –
42 | CCOc1ccc(C(=O)N2CCCC2c2cnn(C)c2)cn1 (stereo not given) | 2.866 | –
43 | COCCn1cc(CC(=O)Nc2nc3c(s2)CCC3)c2ccccc21 | – | 1.19% and -4.41% and -3.323%
44 | Cc1cccc(Nc2nccnc2C2CCCN2CC(N)=O)n1 (stereo not given) | 7.262 | –
45 | CNC(=O)N1CC[C@H]2N(C)CC[C@@]2(C(=O)N2CCOCC2)CC1.O=C(O)C(F)(F)F | 9.37 | –
46 | CN(C)C(=O)CN1CCCC1c1nccnc1Nc1ccccn1 (stereo not given) | -3.467 | –
47 | CC(NC(=O)NCCCc1n[nH]c(N)c1C#N)c1ccccc1F (stereo not given) | 14.69 | –
48 | CCN1CCN(C(C)CNC(=O)Nc2nnc(C)s2)CC1 (stereo not given) | -9.257 | –
49 | Cc1ccnc(NC(=O)C2(n3cnnn3)CCCCC2)c1 | -7.357 | –
50 | Cl.c1cc(OCc2ccc3c(c2)OCO3)ccc1CNC1CC1 | – | 33.09% and 60.95% and 82.86%
51 | Cc1ccc(OCc2occc2C(=O)N2CCOC(C(=O)O)C2)cc1 (stereo not given) | 16.87 | –
52 | Cc1cccc(NC2CCN(C(=O)Nc3ccc(F)c(F)c3)CC2)n1 | – | 48.63% and 63.22% and 54.45%
53 | CCn1c(C)nc2cc(NC(=O)C3CN(C(C)=O)C3)ccc21 | -0.5895 | –
54 | CCc1nn(C)c(Cl)c1CN(CCOC)Cc1cnn(C)c1 | -2.336 | –
55 | Cc1cnc(CN(C)C2CCN(Cc3nnc(C4CC4)o3)C2)o1 (stereo not given) | 13.1 | –
56 | Cc1ncncc1C(=O)N1CCOC(C)(C(=O)NC2CCCC2)C1 (stereo not given) | 12.89 | –
57 | Cc1cccc(CN2C[C@@H]3CN(C(=O)C4CC=CC4)C[C@@H]3C2=O)n1 | -3.24 | –
58 | Cc1cn2c(n1)C(CNCC1=Cc3cc(Cl)ccc3OC1)CCC2 (stereo not given) | – | 86.97% and 100% and 87.02%
59 | COc1ccc(-c2cnc(N(C)C)nc2C2CNCCO2)cc1.Cl (stereo not given) | 3.932 | –
60 | Cc1cccc(CN2CCCCC2c2n[nH]cc2-c2cc(C)no2)c1.Cl (stereo not given) | – | -21.49% and -8.887% and 2.992%

From ChEMBL document CHEMBL3988442, “University of Dundee, Small-Polar-MMV Screening Library” (2021)
